NadD inh: blocks S. aureus nicotinate mononucleotide adenylyltransferase | actives 0.78% (n = 360,000) | purified NadD enzyme, colorimetric absorbance read-out | inhibition, % at 20 µM | AID 602399; in the data active = inhibition above about 26%
H9c2 TAG inh: triacylglycerol accumulation inhibition; H9c2 cells, Nile Red lipid (TAG) fluorescence; cells loaded with 200 µM oleic acid; inhibition, % at 12.5 µM; actives 0.66% (n = 230,000); AID 651582;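 active = pattern-corrected inhibition of lipid staining of at least 50% with the nuclear-stain viability signal not falling by more than 50%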;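 also: 0% = DMSO wells and 100% = triacsin C control wells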
MPTP block: blocks calcium-induced mitochondrial swelling; isolated mouse mitochondria, Ca2+ swelling absorbance, 30 min; inhibition, % at 10 µM; actives 1.4% (n = 360,000);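 active = inhibition of 50% or more, scaled per plate between neutral and stimulator controls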;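 also: 0% = DMSO wells given calcium and 100% = 1 mM EGTA wells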
aDG glyco act: alpha-DG glycosylation activation | Pro5-aDG cells, alpha-DG glycosylation AlphaScreen (IIH6); 0% Pro5, 100% B10-LARGE cell signal | activation, % at 10 µM | actives 0.22% (n = 360,000);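 active = activation of at least 8% versus controls, or a plate z-score of at least 8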;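 also: Pro5 are CHO cells carrying HIG-tagged alpha-DG that lacks glycosylation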
MPTP counter: Rhodamine 123 counter-screen of mitochondrial pore hits; isolated mitochondria, membrane potential, Rhodamine 123 fluorescence; shares compounds with MPTP block; actives 78% (n = 5,000); inhibition, % at 10 µM; in the data active = inhibition above about 22%;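 also: 0% = DMSO vehicle and 100% = positive control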
MPTP abs DR: MPTP inhibition, dose response swelling confirmation; shares compounds with MPTP block; isolated mitochondria swelling, absorbance; IC50, µM; actives 58% (n = 780); AID 651561; in the data active = IC50 below about 20 µM
MPTP cs DR: MPTP inhibitor counter-screen activity, dose response. shares compounds with MPTP block. isolated mitochondria counterscreen, fluorescence read-out. IC50, µM. actives 49% (n = 780). AID 651564; in the data active = IC50 below about 80 µM
Numbers without * were called inactive; i = inactive; nt = no result shown. Only some compounds are listed: those with a hit (about 2.7% of all), similar ones and a draw of the others.

SMILES	NadD inh	H9c2 TAG inh	MPTP block	aDG glyco act	MPTP counter	others
CC1=NN(C(N)=S)C(=O)C1N=Nc1ccc(Cl)cc1Cl (configuration not stated)	7	-3	55*	0	83*
O=C(CSc1nc2ccc(Cl)cc2[nH]1)NC1CCCc2ccccc21 (configuration not stated)	1	-1	63*	0	62*
Cc1c(Cl)cccc1NC(=S)N1CCCN(Cc2ccccc2F)C1	-3	8	69*	0	74*
Cc1sc2ncnc(N3CCCCC3C)c2c1C (configuration not stated)	7	-22	60*	1	54*
CC(C)c1ccc(NC(=O)COC(=O)C2CC3C=CC2C3)cc1 (configuration not stated)	-8	0	0	0	nt
NC(c1csc(NC(=O)Nc2ccccc2Cl)n1)C1CCCCC1 (configuration not stated)	5	24	4	-1	nt
Cc1ccc(OCC(=O)Nc2cccc(S(=O)(=O)NC3=NCCCCC3)c2)cc1C	1	4	1	0	nt
NNC(=O)c1cc2c(N3CCC(Cc4ccccc4)CC3)ncnc2s1	23	-39	89*	0	59*
Cc1cc(NC(=O)Nc2ccc(Cl)c(Cl)c2)no1	-7	-17	82*	0	94*
Fc1ccc(NC(=S)NCc2ccccc2Cl)cc1	-4	nt	92*	0	76*
Cc1ccc(OC(C)C(=O)N=Nc2c(O)[nH]c3ccc([N+](=O)[O-])cc23)cc1 (configuration not stated)	19	nt	73*	0	68*
Cc1ccc(OCC(O)Cn2c(=N)n(CCN3CCOCC3)c3ccccc32)cc1 (configuration not stated)	-9	10	52*	0	0	MPTP abs DR=i;MPTP cs DR=>80
O[C@@H]1CN(CC2CCCCC2)[C@@H](c2ccccc2)C[C@H]1n1cc(-c2ccc(F)cc2)nn1	0	-22	1	0	nt
O=C(Nc1cccc(C(F)(F)F)c1)c1cccnn1	1	nt	0	0	nt
O=C(Cc1csc(Nc2nc(=S)[nH]c3ccccc23)n1)NCc1ccccc1Cl	-3	nt	0	0	nt
C=CCc1cccc(CNc2nc3ccccc3n2CCC)c1O	-5	-10	52*	1	53*
CCSC1=NSC2=NC(=O)/C(=C\c3coc4ccccc4c3=O)C(=N)N12	9	nt	101*	0	74*
CC(=O)c1sc(NC(=O)C2CCCN2S(=O)(=O)c2ccccc2F)nc1C (configuration not stated)	1	3	0	0	nt
CCC(C)c1ccc(NC(=S)NCc2cccs2)cc1 (configuration not stated)	-7	nt	97*	0	85*
c1ccc(C2=Nn3c(nnc3-c3cc(-c4ccccc4)n[nH]3)SC2)cc1	20	18	-2	0	nt
O=C(O)/C=C/c1cn(-c2ccccc2)nc1-c1cccc([N+](=O)[O-])c1	-5	1	1	1	nt
CCOc1ccc2c(C)nc(NC3=NC(C)(C)C=C(C)N3)nc2c1	3	0	59*	0	6	MPTP abs DR=i;MPTP cs DR=7.7*
COc1ccc([C@H]2N[C@]3(CCCN(Cc4ccc(F)cc4)C3=O)[C@H]3C(=O)N(C)C(=O)[C@@H]23)cc1	3	-17	0	0	nt
c1ccc(OCCn2cnc3ccccc32)cc1	7	nt	0	0	nt
CCN1CCN(c2ccc(NC(=O)c3cc(S(=O)(=O)N4CCCC4)ccc3Cl)cc2)CC1	-6	-14	0	0	nt
SMILES	NadD inh	H9c2 TAG inh	MPTP block	aDG glyco act	MPTP counter	others
S=C(NCCCc1ccccc1)Nc1ccc(Cl)cc1	0	11	97*	0	91*
CCc1ccccc1NC(=S)NCCSc1ccc(Cl)cc1	3	-7	94*	1	94*
CCCc1c(NC(=O)Nc2ccc(F)cc2)cnn1-c1ccc(Cl)cc1	-2	-9	88*	0	74*
Cc1n[nH]c(C)c1CCCCOc1ccccc1F	-5	nt	2	0	nt
CCC1CCCCN1S(=O)(=O)c1ccc(C(=O)Nc2nnc(C3CC3)o2)cc1 (configuration not stated)	10	29	-4	0	nt
S=C(NCc1cccs1)Nc1ccc(Br)cc1Cl	-3	-24	75*	0	79*
CC1=C/C(=C\c2ccc(Br)o2)C(=O)O1	-4	nt	0	0	nt
CN(C)CCCN(C(=O)c1ccc(Br)s1)c1nc2cc3c(cc2s1)OCCO3	-1	-3	76*	0	-26
CCCN1CCC(NC(=O)Nc2ccc(Br)cc2)CC1	-3	nt	61*	0	76*
CCOc1ccc(S(=O)(=O)Nc2nc3ccccc3nc2N2CCN(C)CC2)cc1	1	28	-1	0	nt
O=C(COc1ccc2ccccc2c1)Nc1ccc(Cc2ccncc2)cc1	6	nt	94*	0	88*
COc1ccccc1N1CCN(S(=O)(=O)c2ccc(NC(C)=O)cc2)CC1	-2	nt	0	0	nt
COc1cc(CNCCCN2CCOCC2)cc(Br)c1OCc1ccc(Cl)cc1	-9	18	74*	-1	-9
CCN(CC#CCC(O)(c1ccccc1)C1CCCC1)C(C)C (configuration not stated)	-7	-4	78*	0	-4	MPTP abs DR=i;MPTP cs DR=>80
CCOc1ccccc1Nc1ccnc2cc(Cl)ccc12	-7	-26	4	3	nt
O=C(CCC(=O)N1CCOc2ccccc21)Nc1ccccc1Br	1	4	0	0	nt
O=C(CCNc1ccc(Br)cc1)c1cccc([N+](=O)[O-])c1	-3	6	6	0	nt
Clc1ccc(N/N=C/c2ccncc2)cc1Cl	-4	nt	70*	2	56*
O=C(COc1ccccc1)NC(NC(=S)Nc1ccccc1O)C(Cl)(Cl)Cl (configuration not stated)	-4	-6	73*	0	74*
CCc1ccccc1NC(=O)c1cc(-c2cccc(O)c2)on1	-2	-7	102*	2	6	MPTP abs DR=2.1*;MPTP cs DR=>80
CCCOc1ccc(F)cc1-c1cc(C(=O)NCc2ccccc2)[nH]n1	1	-4	0	1	nt
O=C(Nc1ccc(OC(F)F)c(Cl)c1)Nc1ccc2c(c1)OCO2	-8	-6	92*	1	88*
CCOC(=O)c1c(CN2CCN(C)CC2)n(-c2ccccc2)c2cc(Br)c(O)cc12	-8	11	-1	2	nt
